# Tau ThT inhib = inhibitors of human tau fibril formation, thioflavin T binding. Potency, µM (titrated, usually from 57.4 µM), for inactives: at the highest dose activity, negative = inhibition, most hits filed as inhibitors. P10636. actives 2.1% (n = 270,000). recombinant tau K18 P301L, heparin-induced fibrillization, ThT fluorescence; also: potency is read from the fitted curve at half-maximal effect; nearly all actives have a fitted effect of over 55% in size
# Target sequence (P10636 561-689 P618L limits assumed): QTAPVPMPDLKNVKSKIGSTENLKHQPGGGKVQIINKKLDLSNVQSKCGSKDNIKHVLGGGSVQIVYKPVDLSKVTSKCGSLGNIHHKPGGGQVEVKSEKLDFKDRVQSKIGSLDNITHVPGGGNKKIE
#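 Tau K18 P301L fragment (15 uM unlabeled plus 0.24 uM Alexa 594-labeled) in 100 mM sodium acetate pH 7 with compound, fibrillization induced by 20 uM heparin for 6 hr at 37 C. Thioflavin T (30 uM) added, fluorescence read after 1 hr (ex 450, em 510 nm).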
# TR SRC2 fluor cs = Texas Red fluorescence interference in TRb-SRC2 counter-screen; TRb/SRC2 Texas Red total fluorescence interference; Potency, µM (titrated, usually from 106 µM), without a hit: at the top dose fluorescence change, negative = quenching; actives 0.29% (n = 280,000); active = well fitted curve in either direction with a large enough effect; inconclusive = small, poorly fitted or top-dose-only effect; also: potency is read from the fitted curve at half-maximal effect
#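 Flags fluorescent or light-absorbing compounds by total fluorescence, S + 2P, at 555 nm excitation and 632 nm emission. Mixture: 20 nM Texas Red SRC2 peptide, 0.6 uM human TRb LBD, 1 uM T3, 5% DMSO; compound exposure 5 h at ambient temperature.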
# TRb SRC2 PPI = inhibitors of human thyroid hormone receptor beta-SRC2 interaction; P10828; AID 1469; Potency, µM (series often up to 106 µM), for the others: at the top dose activity change, negative = inhibition, most hits filed as inhibitors; TRbeta-SRC2 peptide binding, fluorescence polarization; receptor liganded with 1 µM T3; actives 0.065% (n = 280,000);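 also: potency is read from the fitted curve at half-maximal effect; plate controls were bound peptide for no effect and peptide without receptor for full effect; nearly all actives have a fitted effect of over 50% in size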
# Target sequence (P10828 whole entry, looked up): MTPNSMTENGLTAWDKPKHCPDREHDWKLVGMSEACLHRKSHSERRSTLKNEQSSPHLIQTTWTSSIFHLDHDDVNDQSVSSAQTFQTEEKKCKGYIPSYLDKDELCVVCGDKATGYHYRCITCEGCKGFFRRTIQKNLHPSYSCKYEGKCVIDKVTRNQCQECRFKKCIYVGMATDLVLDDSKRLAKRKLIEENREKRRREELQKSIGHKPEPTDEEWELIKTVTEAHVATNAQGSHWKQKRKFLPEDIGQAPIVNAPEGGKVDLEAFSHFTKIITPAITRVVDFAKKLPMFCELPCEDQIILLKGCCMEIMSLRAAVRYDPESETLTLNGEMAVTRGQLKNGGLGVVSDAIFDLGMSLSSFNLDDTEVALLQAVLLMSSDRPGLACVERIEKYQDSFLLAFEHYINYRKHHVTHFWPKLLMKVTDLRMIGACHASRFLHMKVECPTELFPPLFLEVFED
#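 Fluorescence polarization of 20 nM Texas Red SRC2 peptide with 0.6 uM human TRb ligand-binding domain, in Tris buffer with 1uM T3 and 5% DMSO. Incubated 5 hr ambient; normalized to unbound and bound controls.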
# PNC assembly inh = inhibitors of perinucleolar compartment assembly | PC3M PTB-GFP, PNC prevalence imaging, 16 h; hits give low values | activity change (PNC), negative = inhibition, % at 10 µM | actives 3.1% (n = 140,000) | AID 2417;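 active = readout at or below -70, meaning at least 70% loss of cells showing the perinucleolar compartment, a nuclear body marking cancer cells; inconclusive = readout between -30 and a set limit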;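 also: plate controls were DMSO wells for no effect and camptothecin positive control wells for full effect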
#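 Compounds are pinned in duplicate onto adhered PC3M cells stably expressing GFP-tagged PTB and incubated 16 h at 37 C. Cells are then fixed, nuclei stained with Hoechst, and PNC-positive cells counted.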
# Tau FP inhib = tau fibrillization inhibition (FP) | P10636 | K18 P301L tau heparin fibrillization, Alexa594 FP, 6 h | Potency, µM (highest dose often 57.7 µM), for inactives: at the highest dose activity, negative = inhibition, actives largely listed as inhibitors | actives 0.39% (n = 280,000) | AID 1468; also: potency is read from the fitted curve at half-maximal effect; nearly all actives have a fitted effect of over 55% in size
#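 Heparin (20 uM) drove fibril formation of recombinant tau K18 P301L, 15 uM unlabeled with 0.24 uM Alexa 594 label, for 6 hr at 37 C in 100 mM sodium acetate pH 7. Fluorescence polarization (555/632 nm) read 1 hr after 30 uM ThT.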
# Tau fluor cs = counter-screen for tau fibril formation inhibitors. AID 1463. Potency, µM (titrated, usually from 57.7 µM), inactives show at the highest dose activity change, negative = decrease. actives 0.93% (n = 280,000). tau K18 P301L (four-repeat tau fragment) Alexa594 fluorescence, heparin fibrillization; also: potency is read from the fitted curve at half-maximal effect; nearly all actives have a fitted effect of over 55% in size
#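 Human K18 P301L tau (15 uM unlabeled plus 0.24 uM Alexa 594-labeled, final) in 100 mM sodium acetate pH 7 was mixed with compound and 20 uM heparin and incubated 6 hr at 37 C.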
# * = called active by the depositor; ? = inconclusive; . = no result given; [ ] = dose if it differs, or a comment. Compounds with a hit are over-represented: about 4.6% of the library has one in this group of screens. Unless noted, calls follow the shape of the dose curve; as a rule, active = well fitted curve in the direction sought with a large enough effect; inconclusive = small, poorly fitted or top-dose-only effect, or another doubt; inactive = no such curve, though single readings can be large; an effect the other way counts as inactive or inconclusive. Unless noted, % is scaled to controls: 0 for no effect and ±100 for the full control effect.
SMILES,Tau ThT inhib,TR SRC2 fluor cs,TRb SRC2 PPI,PNC assembly inh,Tau FP inhib,Tau fluor cs
CCC(=O)c1ccc(OCC(O)Cn2c(C)nc3ccccc32)cc1 (stereo not given),?,-1%,-10%,-121*,7%,-3%
Cc1ccc(NS(=O)(=O)c2cc(NC(=O)C(C)Oc3ccccc3)ccc2C)c(C)c1 (stereo not given),7%,-1%,-2%,20,5%,1%
CCCCCCc1ccc(-c2ncc(N)cn2)cc1,-20%,-1%,-2%,?,7%,14µM*[quencher]
CN(C)c1ccc(C(=O)Nc2sc(Nc3ccccc3)nc2C(N)=O)cc1,1.1µM*,-2%,-4%,.,-1%,11µM*[quencher]
Cc1ccc(NC(c2nnc(-c3ccccc3)o2)c2ccccc2F)c([N+](=O)[O-])c1 (stereo not given),?,251µM*[quencher],-21%,.,0%,-27%
CN1CC(=O)N(CC(=O)Nc2ccc(OC(F)(F)F)cc2)c2ccccc2C1=O,8%,-6%,-3%,.,-2%,4%
CCOc1cc(C(=O)Nc2ccc(NC(=O)c3cc4ccccc4o3)c(OC)c2)cc(OCC)c1OCC,-6%,35µM*[quencher],-15%,.,-9%,-24%
COc1c(C2=CC(=O)N(C)C2=O)c2c(n1C)C(=O)c1ccccc1C2=O,14µM*,-1%,12%,.,-12%,18µM*[quencher]
COc1ccc(C(=O)Nn2c(C)nnc2-n2nc(C)cc2C)cc1OC,1%,0%,-13%,-6,9%,7%
Cc1cc(N/N=C/c2ccc(F)cc2)nc(NCc2ccccc2)n1,-18%,0%,3%,.,-17%,?
O=C1Nc2ccc(S(=O)(=O)N3CCCC3)c3cccc1c23,-10%,-3%,-14%,-10,-5%,-10%
COc1ccc(Cl)cc1NC(=O)N1CCN(C2CCCCC2)CC1,-2%,-3%,-6%,-88*,-1%,1%
O=C(O)c1cccc(N/N=C/c2ccc(-c3ccccc3)cc2)c1,14µM*,-2%,0%,.,-6%,?
COc1ccc(NC(=O)c2ccc(C)cc2Cl)c([N+](=O)[O-])c1,-17%,-6%,1%,18,0%,-13%
O=C(N/N=C\c1cccc(Cl)c1)c1n[nH]c2c1CCCC2,-7%,?,0%,-24,2%,-7%
Cc1ccc(-c2ccc(/C=C3/NC(=O)NC3=O)o2)cc1[N+](=O)[O-],?,-4%,4%,-16,?,-27%
CCCn1nnc(NC(=O)/C=C/c2ccccc2)n1,1%,-3%,-3%,.,3%,1%
Cc1c(Br)c(=O)oc2c(Br)c(O)c(O)cc12,13µM*,-9%,-6%,-8,?,?
CCOc1ccccc1NC(=O)CSc1nnc(-c2ccccn2)n1Cc1ccco1,-18%,-1%,-21%,-82*,?,-19%
CCOC(=O)C1(CCCc2ccccc2)CCN(C(=O)CCN2CCCCC2=O)CC1,7%,-1%[53 µM],3%[53 µM],.,5%,7%
CCN(CC)CCNC(=O)c1cc2c(=O)[nH]c3ccc(C)cc3c2s1,-7%,-4%,-1%,.,-2%,-3%
COCCn1c(SCC(=O)Nc2ccccc2)nc2c1c(=O)[nH]c(=O)n2C,-6%,-1%,9%,?,-5%,-2%
Cc1ccc(-c2nc3ccccn3c2NC(=O)c2ccco2)cc1,3%,1%,0%,-20,4%,6%
Cc1ccc(C)c(-n2nnnc2Sc2nc([N+](=O)[O-])nn2C)c1,-6%,1%,-4%,?,-1%,-9%
N#C/C(=C\c1ccc(N2CCOCC2)o1)C(=O)NCCc1ccccc1,8.9µM*,-1%,-9%,.,11%,-27%
SMILES,Tau ThT inhib,TR SRC2 fluor cs,TRb SRC2 PPI,PNC assembly inh,Tau FP inhib,Tau fluor cs
Cc1ccc2nc(NC(=O)CSc3ncnc4c3oc3ccccc34)sc2c1,10%,4%,-19%,-108*,-12%,-7%
CC(C)[C@H](Nc1ccc(S(=O)(=O)N2CCOCC2)cc1[N+](=O)[O-])C(=O)OCC(N)=O,2%,1%[53 µM],6%[53 µM],3,3%,3%
Cc1cc([N+](=O)[O-])c2c(c1C)C1C=CCC1C(c1ccccn1)N2 (stereo not given),16µM*,-5%,-4%,.,?,?
O=C(N/N=C/c1cc(Cl)cc([N+](=O)[O-])c1O)NC12CC3CC(CC(C3)C1)C2,13µM*,-3%,1%,-19,3%,?
CCOC(=O)C1(C)Oc2ccccc2C(C(=O)OC)=C1C(=O)OC (stereo not given),-1%[81.4 µM],-4%,-8%,.,14%[81.3 µM],4%[81.3 µM]
Clc1c(CSc2nc3ccccc3o2)nc2sccn12,?,-4%,-1%,-26,-2%,-19%
CN1CCN(C2=Nc3c(Cl)cc(Cl)c4cccc2c34)CC1,18µM*,-1%,5%,.,4%,-13%
O=C(Nc1ccccc1)c1cccc(S(=O)(=O)Nc2ccccn2)c1,-11%,-7%,-2%,0,-1%,-11%
Nc1ccc(Nc2ccccc2N)cc1,16µM*,-3%,6%,16,?,14µM*[quencher]
O=C(NC1CCCC1)c1ccc(Br)o1,-8%,0%,4%,-85*,-3%,-2%
CCc1cccc(C)c1NC(=O)CSc1nnc(CCCOc2ccc(Cl)cc2Cl)n1C,?,1%,-4%,-113*,-14%,-18%
CCOc1ccccc1Nc1ccnc2cc(Cl)ccc12,-16%,?,-18%,.,-5%,-15%
O=C(O)CN1C(=O)/C(=C/C=C/c2ccccc2)SC1=S,11µM*,-2%,1%,.,-6%,-7%
C/C(=N\NC(=O)c1ccncc1)C12CC3CC(CC(C3)C1)C2,11%,-8%,-3%,-118*,8%,4%
Cc1cccc(OCC(=O)Nc2cccc(C(=O)OCc3cc(=O)n4nc(C(C)C)sc4n3)c2)c1,?,-1%,-3%,.,8%,-4%
Cc1ccc(C(=O)NN2C(=O)/C(=C/c3cn(C)c4ccccc34)SC2=S)cc1,7%,-7%,-10%,28,7%,2%
CCOc1cc(/C=N\O)cc(Cl)c1OCC,-6%,0%,2%,-11,-6%,-4%
CN1/C(=C\C(=O)Nc2ccc(Br)cc2)C(C)(C)c2ccccc21,?,-5%,-4%,-8,4%,7.1µM*[quencher]
Cc1nc2ccccc2n1CCC(=O)O,-6%,-1%,-4%,-4,1%,-2%
CCOC(=O)CNC(=O)Cn1cnc2c(nnn2-c2ccc(F)cc2)c1=O,-6%,0%,10%,21,-5%,-7%
O=S(=O)(c1ccc(Cl)s1)N1CCN(Cc2ccccc2)CC1,-11%,-5%,-6%,-83*,-2%,-18%
CCOC(=O)c1c(NC(=O)CSc2nncn2C)sc(C)c1C,-15%,0%,3%,-81*,-2%,-10%
CO[C@@H]1COC(=O)C/C=C\[C@@H](C)[C@H](OC)COC(=O)[C@@H](C)COC(=O)C/C=C\[C@H]1C,-3%[11.5 µM],0%[11.2 µM],2%[11.2 µM],.,-6%[11.6 µM],-6%[11.6 µM]

# Screening data as filed in PubChem BioAssay.
